Only some compounds are listed: those with a hit (about 15% of all), similar ones and a draw of the others.
HCV inhibitor – inhibitors of hepatitis C virus infection; Huh7.5.1 HCVcc-Cre infection, luciferase reporter, 44 h; Potency, µM (series often up to 41.8 µM), hits mostly inhibitors; 340,000 compounds, 3.4% hits
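Luciferase read-out (15 sec integration) after a 15 min room-temperature substrate step quantifies HCVcc-Cre infection. Cells, 1,000 per well, had compound added 4 h post-plating, then virus at ~0.5 moi, and were cultured 44 h.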
Pf growth 48h – inhibits P. falciparum growth in the first generation, 48 h. 310,000 compounds, 5.9% hits. P. falciparum luciferase growth in erythrocytes, 48 h. Potency, µM (titrated, usually from 28.7 µM), usual class: inhibitors
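In quantitative HTS format, infected erythrocytes bearing luciferase-reporter parasites were treated for a single generation at 37 C. Luminescence after adding detection reagent served as the growth measure.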
SARS PLP yeast – inhibitors of SARS-CoV papain-like protease in yeast; S. cerevisiae expressing SARS-CoV PLpro, growth rescue; Potency, µM (series often up to 32.9 µM), usual class: activators; 330,000 compounds, 0.19% hits; AID 485353; calls by dose curve; also: nearly all actives have a fitted effect of over 55% in size
Sm TGR block – inhibitors of Schistosoma mansoni thioredoxin glutathione reductase | Q962Y6 | AID 485364 | 360,000 compounds, 3% hits | purified TGR, DTNB reduction, TNB absorbance 405 nm | Potency, µM (series often up to 114 µM), most hits filed as inhibitors; also: nearly all actives have a fitted effect of over 60% in size
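Kinetic colorimetric format: TGR-catalysed, NADPH-driven DTNB reduction monitored via TNB absorbance. Enzyme dispensed at 20 nM; compound exposure 15 min at room temperature before reaction start.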
HCMV antiviral – inhibitors of human cytomegalovirus; HFF cells, HCMV-luciferase reporter, 72 h; hits give low values; activity change, negative = inhibition, % at 57.5 µM; 410,000 compounds, 4.5% hits; in the data active = activity change below about -60%; inconclusive = no clear call, values can overlap the other calls; inactive = above about -39%
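Screen run at 2 compound doses on HFFs infected with reporter HCMV, MOI 1 PFU/cell. Luciferase activity from cell lysates at 72 h post infection gave inhibition relative to buffer-only and Salinomycin wells.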
Pf growth 96h – P. falciparum growth inhibition at 96 hour, primary screen for plastid delayed-death inhibitors; P. falciparum luciferase reporter growth, 96 h; Potency, µM (series often up to 28.7 µM), most hits filed as inhibitors; 320,000 compounds, 6.9% hits; AID 504834
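96 h incubation, 37 C, 5% CO2, of luciferase-reporter P. falciparum-infected RBCs (2% hematocrit, 0.05% parasitemia final) with test compounds; endpoint luminescence.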
Of the large screens only hits and unclear results are named; the others gave an inactive call. Unless noted, calls follow the shape of the dose curve; as a rule, active = well fitted curve in the direction sought with a large enough effect; inconclusive = small, poorly fitted or top-dose-only effect, or another doubt; inactive = no such curve, though single readings can be large; an effect the other way counts as inactive or inconclusive.

c1ccc(-c2nc3ccccc3nc2-c2nc3ccccc3[nH]2)cc1	none (no result: HCV inhibitor, Pf growth 48h, SARS PLP yeast, Sm TGR block, Pf growth 96h)
CCOC(=O)c1ccc(N2C(=O)CC(N3CCC(C#N)(c4ccccc4)CC3)C2=O)cc1 (centres undefined)	Pf growth 48h inconclusive, Sm TGR block 45µM
COc1ccccc1/C=N/N1CCN(c2ccc(Cl)cc2)CC1	none
CC1(C(=O)NS(=O)(=O)c2cccc(F)c2)CCN1C(=O)c1cccc(F)c1 (centres undefined)	none (no result: HCV inhibitor, Pf growth 48h, SARS PLP yeast, Sm TGR block, Pf growth 96h)
CCc1cccc(C)c1NC(=O)c1cc(S(=O)(=O)N(Cc2ccc(C(=O)OC)cc2)Cc2ccc(OC)c(OC)c2)ccc1F	none (no result: HCV inhibitor, Pf growth 48h, SARS PLP yeast, Pf growth 96h)
COc1ccc(N2CCn3c2nc2c3c(=O)n(CCc3ccccc3)c(=O)n2C)c(OC)c1	Pf growth 96h 11.7µM (no result: HCV inhibitor, HCMV antiviral)
COc1ccc(C2CC(c3ccc4ccccc4c3)=NN2C(=O)CN2C(=O)CCC2=O)cc1 (centres undefined)	Pf growth 48h 9.28µM, Pf growth 96h inconclusive
Cn1cc(CN2CCC(n3nccc3NC(=O)c3ccccc3Cl)CC2)c2ccccc21	Pf growth 48h 3.29µM, Pf growth 96h inconclusive
O=C1CC(c2nc(-c3cccc(Cl)c3)no2)CN1c1ccc2c(c1)OCCO2 (centres undefined)	none (no result: HCV inhibitor, Pf growth 48h, SARS PLP yeast, Pf growth 96h)
Cc1c(F)c(N2CCNC(C)C2)cc2c1c(=O)c(C(=O)O)cn2C1CC1 (centres undefined)	Pf growth 96h 6.7µM (no result: HCV inhibitor, SARS PLP yeast, Sm TGR block, HCMV antiviral)
Cc1ccccc1-n1nnnc1SCC(=O)Nc1ccc(N2CCN(C)CC2)cc1	none
O=C(C1CCCN(C2CC(=O)N(c3ccc(F)cc3)C2=O)C1)N1CCCC1 (centres undefined)	Sm TGR block inconclusive
Cc1[nH]c2ccccc2c1C(c1ccncc1)N1CCN(c2ccc(F)cc2)CC1 (centres undefined)	Pf growth 48h inconclusive, Sm TGR block 8.9µM
OC[C@@H]1CN(Cc2cccs2)C[C@H](n2cnc3c(NCc4ccco4)ncnc32)O1	none (no result: HCV inhibitor, Pf growth 48h, SARS PLP yeast, Sm TGR block, Pf growth 96h)
CCCCNC(=O)c1cc2nc(-c3ccc(OC)cc3)cc(C(F)(F)F)n2n1	none (no result: HCV inhibitor, Pf growth 48h, SARS PLP yeast, Sm TGR block, Pf growth 96h)
CCOc1ccccc1NC(=O)c1ccc2c(c1)C(=O)N(CC1CCCO1)C2=O (centres undefined)	Pf growth 96h 14.7µM
O=S(=O)(c1ccccc1)c1nnn2c1nc(NCc1cccs1)c1sccc12	none (no result: HCV inhibitor, Pf growth 48h, SARS PLP yeast, Pf growth 96h)
COc1cccc(NC(=O)CSc2nc(O)c(C)c(=O)n2-c2ccc(C)cc2)c1	HCV inhibitor inconclusive, Pf growth 96h 10.4µM
Cc1cccc(-n2ncc3c2CCCC3NC(=O)C2(C(N)=O)CC2)c1C (centres undefined)	HCV inhibitor 1.6µM, Pf growth 96h inconclusive
CC(C(=O)NC1C(=O)N2C(C(=O)O)=C(CSc3nnnn3C)CSC12)n1cc(Cl)cn1 (centres undefined)	Sm TGR block inconclusive, Pf growth 96h inconclusive
FC(F)(F)c1cnc(NNC(=S)Nc2ccc(Cl)cc2)c(Cl)c1	HCV inhibitor inconclusive, Pf growth 48h inconclusive, HCMV antiviral -99, Pf growth 96h 7.4µM
COc1cccc(NC(=S)N2CCn3c(nc4ccccc43)C2)c1	none
Oc1c(CN2CCN(c3ccccn3)CC2)cc(Cl)c2cccnc12	HCV inhibitor 5µM, Pf growth 48h 2.3µM, Sm TGR block inconclusive (no result: HCMV antiviral, Pf growth 96h)
NC(N)=Nc1nc2cc([N+](=O)[O-])ccc2o1	HCMV antiviral -70.8
Cc1sc2ncnc(N3CCC(C(=O)Nc4nc(-c5ccc(F)cc5)cs4)CC3)c2c1C	HCV inhibitor inconclusive, Pf growth 48h inconclusive, HCMV antiviral -65, Pf growth 96h inconclusive
O=C(CSc1nncs1)N1c2ccccc2Sc2ccccc21	Pf growth 48h 13µM (no result: Pf growth 96h)
Cc1ccccc1NC(=S)NC(=O)C1CCCCC1	Pf growth 48h inconclusive, Sm TGR block 14.1µM
CC(C(O)c1cc(=O)c(OCc2ccccc2)co1)[N+](=O)[O-] (centres undefined)	none (no result: Pf growth 48h, SARS PLP yeast, Sm TGR block, Pf growth 96h)
Cc1cc(C)nc(NN=C2CCCC2)n1	Pf growth 48h 11.7µM, Pf growth 96h inconclusive
COc1cc(OC)cc(C(=O)NC(C(=O)Nc2ccc3nc(C)sc3c2)C(C)C)c1 (centres undefined)	HCV inhibitor inconclusive, Pf growth 48h 3.3µM, Pf growth 96h 6.6µM
C#CCOCCOCCOCCNc1nc(N2CCN(C(=O)Cn3cc(CCCN=C(N)N)nn3)CC2)nc(N2CCN(C(=O)[C@H]([C@@H](C)O)n3cc(CCCCN)nn3)CC2)n1	Sm TGR block inconclusive, Pf growth 96h 10.4µM
O=C(NC(=S)NCCc1ccccc1)C1CCCCC1	HCV inhibitor inconclusive, Sm TGR block inconclusive
CCCc1cc(=O)oc2cc(OCC(=O)NC(Cc3ccc(Cl)cc3)C(=O)O)ccc12 (centres undefined)	HCV inhibitor 0.501µM
Cc1ccc(/C=N/Nc2nc(N3CCCCC3)nc(N3CCCCC3)n2)o1	HCV inhibitor inconclusive
CC(=O)c1ccc(-c2ccc(C(=O)Nc3nc(C)c(C(C)=O)s3)o2)cc1	HCMV antiviral inconclusive
Cc1ccc(S(=O)(=O)NC(=O)NCc2ccc(F)cc2)cc1	Pf growth 96h 4.1µM (no result: Sm TGR block)
O=C(COc1coc(CN2CCN(c3cccc(Cl)c3)CC2)cc1=O)NC1CCCC1	HCV inhibitor inconclusive, Pf growth 48h 9.28µM, Pf growth 96h inconclusive
COc1cccc(NC(=O)c2cc(-c3cccnc3)nc3c(Cl)cccc23)c1	Pf growth 48h 2.1µM, Pf growth 96h 1.9µM
N/C(=N\NS(=O)(=O)c1ccccc1C(F)(F)F)c1ccccn1	Pf growth 48h inconclusive
COc1ccc(-n2cc(CNCCCN3CCCC3=O)c(-c3ccccc3Cl)n2)cc1	Pf growth 48h inconclusive, Sm TGR block 44.7µM, Pf growth 96h inconclusive
Cc1oc2c(CN3CCOCC3)c(O)ccc2c(=O)c1-c1ccc(Cl)cc1	Pf growth 48h inconclusive, HCMV antiviral inconclusive, Pf growth 96h 9.3µM
COc1ccccc1N1CCN(Cc2ccc(-c3ccccc3[N+](=O)[O-])o2)CC1	HCV inhibitor inconclusive, Sm TGR block 25µM, Pf growth 96h inconclusive
CC(C)C[C@H]1CNC(=S)N1C[C@H]1CCCN1C[C@H](Cc1ccccc1)N1C[C@H](Cc2ccc(O)cc2)N(CC2CCCCC2)C1=S	none (no result: HCV inhibitor, Pf growth 48h, SARS PLP yeast, Sm TGR block, Pf growth 96h)
c1ccc2c(c1)CCC[C@@H]2C1=NCCN1	none (no result: HCV inhibitor, SARS PLP yeast, Sm TGR block, HCMV antiviral)
CCCCN(C)c1nnc(NC(=O)Nc2cccc(C(C)=O)c2)s1	none (no result: HCV inhibitor, Pf growth 48h, SARS PLP yeast, Pf growth 96h)
COc1cc(C(=O)OCC(=O)NCc2ccc(F)cc2)cc(NC(=O)c2cccs2)c1OC	Pf growth 48h inconclusive
CCO[C@@H]1OC(C(=O)Nc2ccccc2)=C[C@H](c2ccc(Br)cc2)[C@H]1CCCO	Pf growth 48h inconclusive, Pf growth 96h inconclusive

Screening data as filed in PubChem BioAssay.
